Test results as given in PubChem BioAssay AID1159580 (chemical genetic matrix, 2015).
“And” between values parts separate entries of the source, which are not always exact repeats. Identical values can stand only once. The whole screen tested about 5,500 compounds, of which about 2,000 (36%) were called active. Not shown: some 18% with an inconclusive outcome. No stated cut-off is given here; in the data, active means normalized growth mostly below about 0.91 (no sharp cut-off); inconclusive means no clear call, values can overlap the other calls; inactive means mostly above about 0.92. The list shows a part of the results.

Experiment: chemical genetic growth profiling, strain panel (AID 1159580);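 further: tested at 20 µM; growth read once vehicle control cultures reached saturation at 30 °C; 1 = growth at the plate median or of vehicle wells; lower values mean less growth of the strain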
Settings: S. cerevisiae deletion strains, growth OD

Measured: normalized growth

NS(=O)(=O)c1cc2c(cc1C(F)(F)F)NC(Cc1ccccc1)NS2(=O)=O (stereo not drawn)
inactive: locus YAL021C, strain ccr4, active compounds read low 1 | locus YAL026C, strain drs2, active compounds read low 0.979 | locus YAL030W, strain snc1, active compounds read low 0.989 | locus YBL061C, strain skt5, active compounds read low 0.986 | locus YBR009C, strain hhf1, active compounds read low 0.988 | locus YBR021W, strain FUR4, active compounds read low 1.02 | locus YBR023C, strain chs3, active compounds read low 0.992 | locus YBR171W, strain sec66, active compounds read low 0.981 | locus YBR229C, strain ROT2, active compounds read low 1 | locus YBR231C, strain swc5, active compounds read low 0.986 | locus YBR279W, strain paf1, active compounds read low 1 | locus YCL011C, strain gbp2, active compounds read low 0.973 | locus YCL016C, strain dcc1, active compounds read low 0.988 | locus YCL029C, strain bik1, active compounds read low 1.01 | locus YCL061C, strain MRC1, active compounds read low 0.991 | locus YCL069W, strain vba3, active compounds read low 1 | locus YCR088W, strain abp1, active compounds read low 0.993 | locus YDL005C, strain med2, active compounds read low 0.991 | locus YDL035C, strain GPR1, active compounds read low 1.02 | locus YDL040C, strain nat1, active compounds read low 1.01 | locus YDL074C, strain BRE1, active compounds read low 0.969 | locus YDL101C, strain DUN1, active compounds read low 1 | locus YDL134C, strain PPH21, active compounds read low 1.02 | locus YDL185W, strain tfp1, active compounds read low 1.01 | locus YDL192W, strain arf1, active compounds read low 1.01 | locus YDR001C, strain nth1, active compounds read low 0.98 | locus YDR069C, strain doa4, active compounds read low 0.997 | locus YDR101C, strain arx1, active compounds read low 0.985 | locus YDR137W, strain rgp1, active compounds read low 0.977 | locus YDR159W, strain sac3, active compounds read low 0.991 | locus YDR162C, strain NBP2, active compounds read low 1.01 | locus YDR195W, strain ref2 0.983 | locus YDR297W, strain sur2, active compounds read low 0.986 | locus YDR318W, strain mcm21, active compounds read low 1.01 | locus YDR334W, strain swr1, active compounds read low 0.953 | locus YDR335W, strain msn5, active compounds read low 0.991 | locus YDR388W, active compounds read low 1.01 | locus YDR392W, strain spt3, active compounds read low 0.943 | locus YDR502C, strain sam2, active compounds read low 0.996 | locus YEL003W, strain gim4, active compounds read low 0.983 | locus YEL037C, strain rad23, active compounds read low 0.984 | locus YEL061C, strain CIN8 (second series), active compounds read low 0.989 | locus YEL061C, strain CIN8, active compounds read low 1 | locus YER015W, strain faa2, active compounds read low 0.992 | locus YER016W, strain bim1, active compounds read low 0.992 | locus YER110C, active compounds read low 1.02 | locus YER111C, strain swi4, active compounds read low 0.999 | locus YER155C, strain BEM2 (second series), active compounds read low 0.974 | locus YER155C, strain BEM2, active compounds read low 0.999 | locus YER167W, strain BCK2, active compounds read low 1.01 | locus YFR010W, strain ubp6, active compounds read low 0.971 | locus YGL078C, strain dbp3, active compounds read low 0.995 | locus YGL086W, strain mad1, active compounds read low 0.99 | locus YGL167C, strain pmr1, active compounds read low 0.989 | locus YGL173C, strain kem1, active compounds read low 0.981 | locus YGL227W, strain vid30, active compounds read low 1 | locus YGL240W, strain doc1, active compounds read low 0.984 | locus YGL248W, strain PDE1, active compounds read low 0.999 | locus YGL253W, strain hxk2, active compounds read low 0.998 | locus YGR135W, strain pre9, active compounds read low 1.04 | locus YGR229C, strain SMI1, active compounds read low 1 | locus YGR252W, strain gcn5, active compounds read low 1.01 | locus YHR013C, strain ard1, active compounds read low 0.967 | locus YHR027C, strain rpn1, active compounds read low 0.971 | locus YHR030C, strain SLT2, active compounds read low 1 and 0.973 | locus YHR079C, strain IRE1 (second series), active compounds read low 1.01 | locus YHR079C, strain IRE1, active compounds read low 0.98 | locus YHR094C, strain hxt1, active compounds read low 1.01 | locus YHR129C, strain ARP1, active compounds read low 1.01 | locus YHR142W, strain chs7, active compounds read low 0.96 | locus YHR200W, strain rpn10, active compounds read low 1.01 | locus YIL066C, strain RNR3, active compounds read low 0.999 | locus YIL073C, strain SPO22, active compounds read low 1.05 | locus YIL125W, strain kgd1, active compounds read low 0.999 | locus YIR030C, strain dcg1, active compounds read low 1.01 | locus YJL092W, strain hpr5, active compounds read low 1 | locus YJL095W, strain BCK1 (second series), active compounds read low 0.997 | locus YJL095W, strain BCK1, active compounds read low 0.97 and 0.978 | locus YJL115W, strain asf1, active compounds read low 0.966 | locus YJL129C, strain trk1, active compounds read low 1 | locus YJL134W, strain LCB3, active compounds read low 1 | locus YJL154C, strain vps35, active compounds read low 0.985 | locus YJL164C, strain tpk1, active compounds read low 0.984 | locus YJL166W, strain qcr8, active compounds read low 0.97 | locus YJL168C, strain set2, active compounds read low 1.01 | locus YJL187C, strain SWE1 (second series), active compounds read low 0.984 | locus YJL187C, strain SWE1, active compounds read low 0.994 | locus YJR043C, strain POL32, active compounds read low 0.982
